Experimental findings from PubChem BioAssay AID686978 (National Center for Advancing Translational Sciences (NCATS), 2013) are described below.

Structures are written as SMILES. About 64,000 (15%) of roughly 420,000 compounds were called active. About 27% were inconclusive and are not listed. Calls follow the shape of the dose curve; as a rule, active = well fitted inhibition curve with a large enough effect; inconclusive = small, poorly fitted or top-dose-only effect; inactive = flat fitted curve, though single readings scatter. A selection follows. A call without a number means that no potency is given here. Peptide text beside a SMILES is read from it.
Potency is read from the fitted curve at half-maximal effect.

The test is described as follows: qHTS for Inhibitors of human tyrosyl-DNA phosphodiesterase 1 (TDP1): qHTS in cells in absence of CPT. Also: nearly all actives have a fitted effect of over 55% in size. To be noted: DT40 Tdp1-/- hTDP1 cells, no CPT, ATP luminescence, 48 h; activity change, negative = growth inhibition: at 46.2 µM (top of the series). The method in brief: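 Chicken DT40 Tdp1-/- cells stably complemented with human TDP1 were seeded at 400 cells/well with DMSO in place of 20 nM camptothecin. After compound pinning, cells grew at least 48 hr at 37 °C; viability read by CellTiter-Glo luminescence.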
For the compound `COc1cc(NC(=O)CCS(=O)(=O)c2ccc3c(c2)oc(=O)n3C)cc(OC)c1`, the Potency result was “inactive”. With `CCCCN1C(=O)c2[nH]nc(-c3ccccc3O)c2C1c1cccc(OCc2ccccc2)c1` (configuration not stated), the Potency was 18.4 µM (active). Next, `Cc1cc(=O)oc2cc(OCC(=O)Nc3nnc(C4CC4)s3)ccc12`: “inactive”; `CC(=O)NC(C(=O)NCC(N)=O)C(C)C` (configuration not stated) (HELM PEPTIDE1{[ac].[CC(C)C(N[*:1])C(=O)[*:2]].G.[am]}$$$$V2.0): “inactive”. The same measure for `CCOC(=O)N1C(=O)C[C@](Sc2ccc(C)cc2)(C(=O)OC)[C@H]1c1ccccc1`: “inactive”; for `CCOC(=O)N1CCN(C(=O)CN(c2ccc(C)c(C)c2)S(=O)(=O)c2ccccc2)CC1`: “inactive”; for `Oc1ccccc1C=NC1CCCCC1N=Cc1ccccc1O` (configuration not stated): “inactive”.

As for `CCOn1c(SC(C)C)nc2ccccc2c1=O`, the Potency entry was “inactive”. With `Cc1nn(-c2ccccc2)nc1C(=O)OCC(=O)N1CCCCC1C` (configuration not stated), the Potency entry was “inactive”.

As to `O=C(NCc1ccc(Cl)cc1)C1CCN(S(=O)(=O)c2cccs2)CC1`, the Potency was 23.1 µM (active). The same measure for `CCOC(=O)c1cc(S(=O)(=O)NCCc2ccc(OC)c(OC)c2)cn1C`: “inactive”; for `COc1cccc(-n2c(=S)[nH]c3c(oc4ccccc43)c2=O)c1`: “inactive”. Next, `COc1cccc2c(N/N=C/c3ccco3)cc(C)nc12`: “inactive”; `COc1ccc(CNc2ncncc2-c2ccccc2OC)c(OC)c1`: “inactive”. The same measure for `CCCC/C(C)=N/NC(=O)NC1CCCCC1`: “inactive”.

`O=C(CCc1ccc(S(=O)(=O)NC2CCCCC2)cc1)NCc1ccccc1`: the Potency entry is “inactive”. Next, `Cc1cccc(OCC(=O)Nc2ccc(NC(=O)c3ccco3)c(C)c2)c1`: 16.4 µM (active); `CCOC(=O)c1cccc(NC(=O)CCc2nnc3ccc(N4CCOCC4)nn23)c1`: “inactive”; `Cc1ccc2nc(Nc3ccccc3O)nc(-c3ccccc3)c2c1`: “inactive”. Take `Cc1ccc(OCC(=O)NNC(=S)NCc2ccccc2)cc1`: the Potency entry was “inactive”. On to `C/C(=C/C(=O)N1CCN(C)CC1)C(=O)O`, for which the Potency result is “inactive”. Turning to `Cc1cccc(C(=O)OCC(=O)Nc2sccc2C(N)=O)c1C`, the Potency result was “inactive”. The same measure for `S=c1[nH]nc(-c2ccco2)n1/N=C/c1ccccc1`: “inactive”; for `COc1ccc(NC(=O)C/C(C)=N/NC(=O)c2cnccn2)cc1Cl`: “inactive”. The same measure for `O=C(CCNC(=O)c1ccccc1Cl)NN=Cc1ccco1`: “inactive”. The same measure for `Clc1ccc(-c2ncc3ccccn23)c(Cl)c1`: “inactive”; for `CC(OC(=O)c1cc2ccccc2o1)C(=O)Nc1ccc(N2CCOCC2)cc1` (configuration not stated): “inactive”.

Turning to `CCc1ccc(NC(=O)CN2CCC(C(=O)c3ccc(OC)cc3)CC2)cc1`, the Potency is 23.1 µM (active). The same measure for `CC(=O)Nc1ccc(NC(=O)C(C)n2c3ccccc3c3nc(=O)cc(C)n32)cc1` (configuration not stated): “inactive”; for `NC(=O)CCC(NS(=O)(=O)c1ccc(Cl)cc1)C(=O)NCc1ccccc1Cl` (configuration not stated): “inactive”.

As for `COc1cc(NC(=S)NCc2ccc(S(N)(=O)=O)cc2)cc(OC)c1`, the Potency result was “inactive”. Next, `COc1cc(N=Cc2c(O)[nH]c3ccccc23)cc(OC)c1OC`: 13 µM (active).

Regarding `COC(=O)CCc1sc(Nc2ccc(Br)cc2)nc1-c1ccc(OC)cc1`, the Potency is 13 µM (active). The same measure for `CCOc1ccc(-n2cnc3c(=O)[nH]c(N)nc32)cc1`: “inactive”; for `COc1ccc(Nc2nc(-c3ccccc3)cs2)cc1`: “inactive”. Next, `O=C(Cn1ncc2c3ccccc3n(Cc3ccccc3)c2c1=O)NCc1ccccn1`: “inactive”; `COC(=O)C1=C(C)NC(=O)CC1c1ccccc1OC` (configuration not stated): “inactive”; `CCN1CCN(C(=O)N(Cc2ccc(Cl)cc2)S(=O)(=O)c2ccc(C)cc2)CC1`: “inactive”. Turning to `C[C@H](CO)N1C[C@H](C)[C@@H](CN(C)C(=O)C2CCCCC2)OCc2cnnn2CCCC1=O`, the Potency result is “inactive”.

For the compound `CCCCN(C(=O)c1nn(C)c(=O)c2ccccc12)c1c(N)n(CCC)c(=O)[nH]c1=O`, the Potency entry was “inactive”. For the compound `CCCOc1ccccc1-c1nc(SCCC(=O)O)n[nH]1`, the Potency entry is “inactive”. The same measure for `COc1cc(CNC2CCCC2)c(Br)cc1OCc1ccccc1`: 16.4 µM (active); for `Cc1nc2c(c(C)nn2-c2ccccc2)c(C)c1C`: “inactive”; for `O=C(CN1C(=O)c2ccccc2S1(=O)=O)N1CCc2ccccc21`: “inactive”. The same measure for `CCN1CCN(C(=O)C2CCN(S(=O)(=O)c3cc(Cl)ccc3Cl)CC2)CC1`: “inactive”. Next, `COc1cc(NC(=O)c2cncc(-c3ccc(C#N)cc3)c2)cc(C(=O)Nc2cccc(C(F)(F)F)c2)c1`: 10.3 µM (active). Turning to `Cc1ccccc1NC(=O)CN1C(=O)N/C(=C\c2cccn2-c2cccc(C(=O)O)c2)C1=O`, the Potency entry was “inactive”.

With `CCOc1ccc(Cn2nnc(C(=O)NCc3ccccc3)c2N)cc1`, the Potency entry was “inactive”. The same measure for `CCOc1cc(/C=C(\C#N)C(=O)Nc2ccccc2C)ccc1OCc1cc(=O)n2nc(CC)sc2n1`: “inactive”; for `CCN(CC)CC1(O)CCN(C(=O)c2ccc(Cl)c(Cl)c2)CC1`: “inactive”.

On to `CC(=O)Nc1ccc(NC(=O)CN2CCCC(C)C2)c(Cl)c1` (configuration not stated), for which the Potency entry is “inactive”. For `CN(c1ccccc1)S(=O)(=O)c1cc(C(=O)OCC(=O)N2CCN(C(=O)c3ccco3)CC2)ccc1Cl`, the Potency was 23.1 µM (active).

Consider `COc1ccccc1N1CCN(CCCNC(=O)c2cnn(-c3ccccc3Cl)c2C2CCN(C(=O)OC(C)(C)C)CC2)CC1`, for which the Potency is 5.8 µM (active). Next, `CC(=NNC(=O)c1ccc2nc[nH]c2c1)c1ccc(Br)cc1`: “inactive”. Next, `O=c1[nH]c(=O)c2nc3ccccc3nc2[nH]1`: “inactive”; `CCCCN(CC)CCNC(=O)c1[nH]c(C)c(C(C)=O)c1C`: “inactive”. Next, `CCOc1cc(/C=C(\C#N)c2nc(-c3cccs3)c(NC(C)=O)s2)ccc1O`: 3.66 µM (active); `CCOc1cc(C=NNC(=O)CCCC(=O)NN=Cc2ccc(O)c(OCC)c2)ccc1O`: “inactive”; `CN(Cc1ccccc1)C(=O)c1cn(C)c2ccc(S(=O)(=O)N3CCCCC3)cc2c1=O`: “inactive”. Consider `COC(=O)C1=C(C)N(C)C(C)=C(C(=O)OC)C1c1cccc(Br)c1`, for which the Potency entry is “inactive”. Next, `CCCC1=Nc2cc(C(=O)NCc3ccco3)ccc2Sc2ccccc21`: 3.66 µM (active); `O=C(CCS(=O)(=O)c1ccccc1)NC1CCCC1`: “inactive”; `COC(=O)c1ccc(NC(=O)CSc2nnc(-c3ccncc3)n2C)cc1`: “inactive”. As for `CCn1c(CSc2nncn2-c2ccc(OC)cc2)nc2cc(S(=O)(=O)N(C)C)ccc21`, the Potency entry is “inactive”. The same measure for `COCCn1c(SCC(=O)Nc2cc(OC)ccc2OC)nc2c(c1=O)SC(C)C2` (configuration not stated): 13 µM (active); for `CCCCN(CC)C(=O)C1CCCN(S(=O)(=O)c2cccc3nsnc23)C1` (configuration not stated): 18.4 µM (active); for `O=C(C1=C[C@H](c2coc3ccccc3c2=O)C[C@H](OCc2ccc(CO)cc2)O1)N1CCN(Cc2ccccc2)CC1`: 18.4 µM (active).

In the case of `CCOC(=O)C1(C)CCCN(C(=O)c2ccc(N(C)C)cc2)C1` (configuration not stated), the Potency result was “inactive”. The same measure for `CCN(CC)S(=O)(=O)c1ccc(N(C)Cc2cccc(OC)c2OC)nc1`: 18.4 µM (active); for `O=c1oc2ccccc2c(=O)c2ccccc12`: “inactive”. The same measure for `COc1ccc(Nc2ncc(C(=O)Nc3cc(C)ccc3OC)c3ccccc23)cc1`: 23.1 µM (active); for `CC(=O)Nc1cccc(NC(=O)CSc2nccn2Cc2ccc(F)cc2)c1`: “inactive”; for `CCc1nnc(NC(=O)c2cccs2)s1`: “inactive”.

As to `O=C(Nc1cccnc1Cl)c1cc(-c2cccc(Cl)c2)on1`, the Potency entry was “inactive”. Next, `COc1ccc(Nc2cc(C)nc(-n3nc(C)cc3C)n2)cc1`: 0.184 µM (active). Next, `CCCc1cc(=O)[nH]c(SCC(=O)Nc2sc3c(c2C#N)CCCC3)n1`: “inactive”. Next, `Cc1ccc(Cn2cc(C(=O)NN)c(=O)c3ccc(F)cc32)cc1`: “inactive”.

For `CCc1ccc(CNC(=O)C2CCCN(c3nc4ccccc4o3)C2)cc1` (configuration not stated), the Potency result was “inactive”. In the case of `CC(=O)c1ccc2c(ccc3ccccc32)c1`, the Potency result is “inactive”. Next, `COC(=O)Cn1c(O)c(N=NC(=O)OC)c2ccccc21`: “inactive”; `CSc1nc(C)cc(SC(C(C)=O)C(=O)Nc2ccccc2)n1` (configuration not stated): “inactive”; `COc1cc(OC)c(N2CC(C(=O)Nc3cc(Cl)ccc3N3CCOCC3)CC2=O)cc1Cl` (configuration not stated): 3.66 µM (active).

With `Cn1c(N2CCOCC2)c(C=O)c2ccccc21`, the Potency result is “inactive”. The same measure for `Cc1nc2ccccc2n1CC(O)c1ccccc1` (configuration not stated): “inactive”; for `C/C(Cn1nnc2ccccc21)=N\OC(=O)c1cc(F)c(F)cc1Cl`: “inactive”. Next, `COc1ccccc1C1C2=C(COC2=O)Nc2cc3c(cc21)OCO3` (configuration not stated): “inactive”. Turning to `O=C(NC12CC3CC(CC(C3)C1)C2)N1CCCC(CO)C1` (configuration not stated), the Potency entry was “inactive”. Next, `O=C(c1cccc(S(=O)(=O)N2CCOCC2)c1)N1CCOCC1`: “inactive”. Next, `C=CCNc1nc(C)nc(OC)n1`: “inactive”; `CSc1nc(-c2ccco2)nn1C(=O)CCc1ccccc1`: “inactive”. The same measure for `O=c1oc2ccccc2cc1-c1csc(Nc2ccc(O)cc2)n1`: 8.2 µM (active).

Take `COc1ccc(-n2c(O)c(C=NCC(c3ccco3)N3CCCC3)c3ccccc3c2=O)cc1OC` (configuration not stated): the Potency entry was “inactive”.

Consider `COc1cc(C2/C(=C(\O)c3ccc4c(c3)CC(C)O4)C(=O)C(=O)N2Cc2ccco2)ccc1O` (configuration not stated), for which the Potency entry is “inactive”. In the case of `C/C(=N\Nc1ccc(S(N)(=O)=O)cc1[N+](=O)[O-])c1cccs1`, the Potency entry was “inactive”. The same measure for `O=C(CCn1c(=O)c2sccc2n(Cc2ccc(F)cc2)c1=O)NCc1ccc2c(c1)OCO2`: “inactive”; for `CCCNc1c(N)c(=O)c1=O`: “inactive”.

Regarding `O=C(Nc1ccccc1)c1ccco1`, the Potency entry is “inactive”. Next, `COc1ccc(NC(=O)CCS(=O)(=O)c2cc3c(cc2Cl)NC(=O)CO3)cc1OC`: “inactive”; `Cc1cccnc1NC(=O)Cn1c(=O)oc2ccccc21`: “inactive”; `CC(C)(C)NS(=O)(=O)CC12CCC(CC1=O)C2(C)C` (configuration not stated): “inactive”. Next, `Cc1sc2ncnc(N3CCC(C(=O)NNC(=O)c4ccc(F)cc4)CC3)c2c1C`: 16.4 µM (active). Next, `Cc1cc(OC(=O)c2ccc(OC(C)C)cc2)c([N+](=O)[O-])c(=O)[nH]1`: “inactive”.
